# Assays:
# Assay in all cases: PBM binding z-score (relative to random genomic background probes); higher = stronger binding; sequences stand for … in GC…GCGATTGACAGCGTAGAATGAAGG
# [1] = tested on: FXR:RXRa (NR concentration 270 nM, RXRa partner concentration 90 nM)
# Outline: (§1)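 Custom Agilent 4×180K protein-binding microarrays carried double-stranded probes, each with a 34-nt variable region. These regions held direct-repeat seeds, single-nucleotide variants, half-site ablations and random human genomic background sequences. Ligand-free nuclear receptor dimers were incubated on the arrays for 1 h, antibodies against each partner (one per run) detected binding, and scanned fluorescence was regression-normalized. Binding z-scores take the random background probes as reference.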
# [2] = tested on: LXRa:RXRa (NR concentration 270 nM, RXRa partner concentration 90 nM)
# Outline: as §1
# [3] = tested on: LXRa homodimer (NR concentration 270 nM)
# Outline: as §1
# [4] = tested on: LXRb:RXRa (NR concentration 270 nM, RXRa partner concentration 90 nM)
# Outline: as §1
# [5] = tested on: LXRb homodimer (NR concentration 270 nM)
# Outline: as §1
# [6] = tested on: PPARa:RXRa (NR concentration 270 nM, RXRa partner concentration 90 nM)
# Outline: as §1
# [7] = tested on: PPARg:RXRa (NR concentration 180 nM, RXRa partner concentration 90 nM)
# Outline: as §1
# [8] = tested on: PPARg:RXRa 270nM:90nM, anti-RXR (NR concentration 270 nM, RXRa partner concentration 90 nM)
# Outline: as §1
# [9] = tested on: PPARg:RXRa 30nM:10nM, anti-RXR (NR concentration 30 nM, RXRa partner concentration 10 nM)
# Outline: as §1
# [10] = tested on: PPARg:RXRa 90nM:30nM, anti-RXR (NR concentration 90 nM, RXRa partner concentration 30 nM)
# Outline: as §1
# [11] = tested on: PPARg:RXRa DBDmut IVT, anti-RXR (DBD mutation: RXRa K156A/R161A, NR concentration 270 nM, RXRa partner concentration 90 nM)
# Outline: as §1
# [12] = tested on: PPARg:RXRa IVT, anti-PPARg (NR concentration 270 nM, RXRa partner concentration 90 nM)
# Outline: as §1
# [13] = tested on: PPARg DBDmut:RXRa IVT, anti-PPARg (DBD mutation: PPARg1 K132A/R137A, NR concentration 270 nM, RXRa partner concentration 90 nM)
# Outline: as §1
# [14] = tested on: PPARg DBDmut IVT, anti-PPARg (DBD mutation: PPARg1 K132A/R137A, NR concentration 270 nM)
# Outline: as §1
# [15] = tested on: PPARg homodimer (NR concentration 180 nM)
# Outline: as §1
# [16] = tested on: PXR:RXRa (NR concentration 270 nM, RXRa partner concentration 90 nM)
# Outline: as §1
# [17] = tested on: PXR homodimer (NR concentration 270 nM)
# Outline: as §1
# [18] = tested on: RARa:RXR (NR concentration 270 nM, RXRa partner concentration 90 nM)
# Outline: as §1
# [19] = tested on: RARa homodimer (NR concentration 270 nM)
# Outline: as §1
# [20] = tested on: RARb:RXRa (NR concentration 270 nM, RXRa partner concentration 90 nM)
# Outline: as §1
Sequence,PBM binding z-score [1],PBM binding z-score [2],PBM binding z-score [3],PBM binding z-score [4],PBM binding z-score [5],PBM binding z-score [6],PBM binding z-score [7],PBM binding z-score [8],PBM binding z-score [9],PBM binding z-score [10],PBM binding z-score [11],PBM binding z-score [12],PBM binding z-score [13],PBM binding z-score [14],PBM binding z-score [15],PBM binding z-score [16],PBM binding z-score [17],PBM binding z-score [18],PBM binding z-score [19],PBM binding z-score [20]
AATACAGGGTCACTAGCCCAGAGTAGGTACGAAT,5.41,4.89,1.13,3.8,0.946,5.41,5.91,5.2,2.09,4.01,2.81,4.3,1.88,0.703,2.29,2.92,0.113,3.64,1.11,4.08
TAGCCTAGGTCATTCAGGGCCCAGTATAGAAAGC,4.66,3.59,0.608,2.37,0.858,3.62,1.96,2.34,0.126,1.56,1.83,2.54,0.246,-0.28,1.19,1.88,-0.155,2.32,-0.0549,3.54
CGTCAACGTTCAAGGTAACGTAACAGAAAGCAGC,-0.152,-0.339,-0.374,-0.129,-0.566,-0.0131,0.721,-0.237,-0.128,-0.193,-0.333,0.375,-0.0516,-0.229,-0.442,-0.292,-0.379,-0.0345,-0.412,0.89
TTACCAAGGTGAGCTGAGGTCGTTGATCCAACTC,2.68,1.31,-0.429,0.771,-0.932,1.75,0.0695,0.731,-0.00962,0.482,1.28,2.17,-0.497,-0.723,-0.21,4.78,0.329,1.72,-1.01,1.93
TCAGACAGGTGAAGGTAAGTCAGGTACGCAGTCG,0.571,0.454,-0.273,0.356,-0.365,0.993,0.552,2.03,4.06,2.93,2.4,1.07,-0.136,-0.843,1.02,0.265,0.282,0.741,0.234,1.08
CATACAGGGTCAGCTAGGACAGAGTAGGGACGGC,4.48,2.8,-0.0468,2.29,0.178,4.13,3.16,2.87,0.481,1.76,1.2,2.23,0.778,0.0196,0.881,2.07,0.128,3,0.439,4.04
TTACCAAGGTGAAGGTCGTCGATCCCTCTGTAGA,1.32,1.01,-0.48,1.09,-0.788,2.6,3.62,4.16,2.47,4.28,1.94,3.33,0.0568,0.108,0.887,1.24,-0.288,1.64,-0.604,2.36
CATACAGAGTCAGCTAGGCCAGAGTAGGGACGGC,-0.451,-0.383,-0.608,-0.891,-0.106,-0.478,0.472,-0.324,-0.369,-0.479,-0.267,0.0883,0.15,0.197,-0.174,-0.875,-0.632,-0.635,-0.132,0.148
AGAATGAGGATATACGTAGATCAGGGAAGAAAGT,-0.224,-0.666,-0.354,-0.479,-0.429,-0.509,0.977,-0.177,0.217,-0.000713,-0.138,-0.218,0.0706,0.805,0.0264,-0.403,-0.147,-0.363,0.32,-0.448
GATACAGCGTCAGCTAGAGGCCAGAGTATGGAAA,-1.06,-0.907,-0.84,-1.11,-1.5,-1.18,0.184,-0.842,-0.638,-1,-0.984,-0.61,-2.52,-1.12,-1.09,-0.922,-0.376,-0.685,-1.14,-0.322
CGTCCAAGGTCAGGAGGTCAGTGAAAGCGACGTG,6.23,4.55,1.15,3.64,-0.0727,5.43,4.93,5.41,1.89,4.06,2.95,3.93,-0.53,-1.29,5.26,4.65,1.1,6.11,1.5,5.52
ATCTCTAGGTAAAAGTTCTGTGAATCCCGAGGAT,0.0905,0.216,0.111,-0.143,0.463,1.52,2.62,3.93,2.04,4.05,2.32,1.91,1.22,1.71,1.06,0.0852,0.034,-0.0223,0.566,0.232
GCTGGTTGGTCAGTAAAAGGTCACACACCGGTCG,3.32,4.46,4.47,4.09,1.04,4.38,2.91,4.89,2.71,4.59,0.091,2.51,0.438,0.205,3.78,5.07,1.42,6.03,2.87,4.3
CCTACTGGGCCAAATAGGTCATTGATGCCGATAA,1.09,1.66,0.941,1.91,-0.592,3.18,2.07,2.92,0.838,2.18,4.31,4.63,0.236,-0.456,1.27,1.88,0.588,2.32,0.564,2.23

# Reference: the supplement of paper PMC6555819
